Assay results: PubChem BioAssay (NCI)
About 83,000 compounds went through this panel and 20% of them were active in at least one assay; those are over-represented in the sample as a whole.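 Negative percent growth values reflect cell death: -40 means 40% of the cells present at the start died, and -100 means all died.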 Calls of active or inactive are those of the source. How the source made its calls: active means growth percent below 10; inactive means the rest.

Experiments:
Assay in all cases: NCI-60 one-dose screen, 48 h (100 = growth as untreated, 0 = no growth, -100 = all killed)
Conditions in all cases: 10 µM unless noted
[1] = system: T-47D breast
[2] = system: BT-549 breast
[3] = system: MDA-MB-435 melanoma
[4] = system: SW-620 colon
[5] = system: MCF7 breast
[6] = system: HCT-116 colon
[7] = system: HCC-2998 colon
[8] = system: KM12 colon

Measured: growth

Nc1ncnc2c1N=C(c1ccc(F)cc1)CC(c1cccc(Nc3ccnc4cc(Cl)ccc34)c1)N2 (stereo unspecified)
inactive: [1] 93.2% | [2] 99.9% | [3] 41.8% | [4] 82.8% | [5] 51.2% | [6] 49.7% | [7] 82.5% | [8] 60.9%

CC(C)(C)OC(=O)CN1CCc2c(sc3ncnc(N4CCN(c5ccc(F)cc5)CC4)c23)C1
inactive: [1] 63.9% | [2] 76.1% | [3] 93.3% | [4] 77.7% | [5] 90.6% | [6] 87.3% | [7] 100% | [8] 83%

N=C(N)c1ccc(-c2ccc(-c3cc(Cl)cc(Cl)c3)s2)s1
active: [1] -50% | [3] -69.7% | [4] -39.8% | [5] -64.2% | [6] -52.5% | [7] -59.9% | [8] -58.6%
inactive: [2] 87.8%

N#Cc1ccc(O)c(C2=NCC(c3ccc(-c4ccccc4)cc3)O2)c1 (stereo unspecified)
inactive: [2] 16.3% | [3] 26.8% | [4] 23.9% | [5] 10.3% | [7] 34.8% | [8] 16.6%
active: [1] -1.94% | [6] 9.12%

CC/C(=C(\c1ccc(Cl)cc1)c1ccc(OCCN2CCCCC2)cc1)c1ccc(O)cc1
active: [1] 4.66% | [3] 2.07% | [4] -35.7% | [5] 3.41% | [6] -56.5%
inactive: [2] 58.3% | [7] 37.5% | [8] 17.5%

CC[C@H](Nc1nc(N)nc(C)c1C#N)c1nc2cccc(CN(C)c3ncc(C(=O)NO)cn3)c2c(=O)n1-c1ccccc1
active: [1] -23.1% | [3] -3.69% | [4] 3.51% | [6] -19.7% | [7] -7.29%
inactive: [2] 34.6% | [5] 10.8% | [8] 16.4%

CCN(CC)CCOc1ccc2c(-c3ccccc3)c(-c3ccc(OC)cc3)c(=O)oc2c1
inactive: [1] 51.4% | [2] 90.6% | [3] 41.3% | [4] 39.4% | [5] 61.3% | [6] 30% | [7] 90.9% | [8] 60.4%

Cc1cccc(NC(=O)Cn2cc(CN3CCN(c4ccnc5cc(Cl)ccc45)CC3)nn2)c1
inactive: [1] 83.8% | [2] 86.2% | [3] 93.4% | [4] 90.1% | [5] 88.2% | [6] 95.3% | [7] 102% | [8] 81.6%

N#CSc1c[nH]c2ccc(/C=C/C(=O)/C=C(O)/C=C/c3ccc4[nH]cc(SC#N)c4c3)cc12
inactive: [1] 19.4% | [2] 15.7% | [5] 10.5% | [7] 46.3% | [8] 24.9%
active: [3] -2.07% | [4] 9.56% | [6] 9.39%

Clc1ccc2nn3c4ccccc4c(OCCN4CCOCC4)nc3c2c1
inactive: [1] 87.7% | [2] 97.8% | [3] 103% | [4] 88.1% | [5] 83.4% | [6] 88.7% | [7] 107% | [8] 100%

O=C(NNc1nc2cc(F)ccc2n2c(CN3CCOCC3)ccc12)c1ccccc1
active: [4] -1.14% | [5] -6.31% | [6] 0.232%
inactive: [1] 11.8% | [2] 25.7% | [3] 27.3% | [7] 32.8% | [8] 12.2%

Cc1nc([P+](c2ccccc2)(c2ccccc2)c2ccccc2)c(N2CCCCC2)o1
inactive: [2] 20% | [3] 21.3% | [4] 37% | [5] 10.9% | [6] 10.9% | [7] 31.6% | [8] 10.1%
active: [1] -0.433%

O=c1oc2ccccc2cc1-c1nn(-c2ccccc2)cc1-c1nn[nH]n1
inactive: [1] 100% | [2] 103% | [3] 99.5% | [4] 102% | [5] 94.8% | [6] 96.5% | [7] 110% | [8] 106%

COC(=O)/C(CCC=C(C)C)=C1\[C@@H](OC(C)=O)C[C@@]2(C)[C@H]1C/C(=N/O)[C@H]1[C@@]3(C)CC/C(=N\O)[C@@H](C)[C@@H]3CC[C@@]12C
inactive: [1] 82.9% | [2] 95.5% | [3] 98.6% | [4] 106% | [5] 55.1% | [6] 101% | [7] 110% | [8] 103%

CC1(C)N=C(N)N=C(N)N1c1ccc(S(=O)(=O)Nc2nccs2)cc1
inactive: [1] 95.6% | [2] 94.1% | [3] 102% | [4] 98.2% | [5] 103% | [6] 100% | [7] 113% | [8] 101%

O=S(O)c1cc(Cl)cc(Cl)c1OCc1ccccc1
inactive: [1] 102% | [2] 107% | [3] 107% | [4] 107% | [5] 100% | [6] 96.2% | [7] 102% | [8] 105%

COc1ccc(C2C3=C(COC3=O)N(CCO)c3cc4c(cc32)OCO4)cc1OC (stereo unspecified)
inactive: [1] 87.5% | [2] 80.5% | [4] 61.6% | [5] 64.3% | [6] 68.6% | [7] 74.5% | [8] 62.4%
active: [3] 5.99%

COc1cc(C=C2C(=O)NC(=S)NC2=O)cc(CN2CCCC2)c1O
inactive: [1] 110% | [2] 114% | [3] 100% | [4] 108% | [5] 96.1% | [6] 113% | [7] 110% | [8] 110%

COc1nc(/C=C\Nc2ccc3c(c2)OCCOCCOCCOCCO3)nc(OC)n1
inactive: [1] 87.5% | [2] 92.9% | [3] 94.8% | [4] 94% | [5] 93% | [6] 95.2% | [7] 98.2% | [8] 101%

Cn1cc(-c2csc(-c3cn(CCCN4CCOCC4)c4ccc(F)cc34)n2)c2cccnc21
inactive: [1] 41.1% | [2] 71.6% | [3] 65.3% | [4] 61% | [5] 34.1% | [6] 72.3% | [7] 65.4% | [8] 34.3%

COc1ccc(-c2nc3c(c(-c4ccc(Cl)cc4)nn3-c3ccccc3)c(-c3ccccc3)c2C#N)cc1
inactive: [1] 94.3% | [2] 106% | [3] 105% | [4] 104% | [5] 96% | [6] 101% | [7] 115% | [8] 98.5%

CC(C)=CC(=O)N[C@H]1CC[C@]2(C)C3CC[C@]4(C)C(C(C)N(C)C)=CCC4C3CCC2[C@H]1O (stereo partly specified)
active: [3] -33.8% | [4] -23.5% | [6] 2.25%
inactive: [1] 38.6% | [2] 54.4% | [5] 11.4% | [7] 35.8% | [8] 23.2%

Cc1ccc(C)c2c1sc1nc(N3CCOCC3)c(C#N)c(=O)n12
inactive: [1] 73.4% | [2] 90.9% | [3] 118% | [4] 105% | [5] 51.5% | [6] 88.6% | [7] 109% | [8] 63.1%

O=c1oc2c(cnc3ccccc32)cc1-c1cccc(Cl)c1
inactive: [1] 107% | [2] 115% | [3] 97% | [4] 106% | [5] 99.2% | [6] 105% | [7] 109% | [8] 110%

COc1ccc(/C=C2\c3cc(OC)c(OC)c(OC)c3CC[C@@H]2O)cc1F
active: [3] -35.6% | [6] 8.9%
inactive: [1] 43.6% | [2] 23% | [4] 28% | [5] 18.4% | [7] 35.7% | [8] 22.9%

O=C(NN1C(=O)CSC1c1cccc([N+](=O)[O-])c1)c1ccc(NC(=O)c2ccccn2)cc1 (stereo unspecified)
inactive: [1] 94.7% | [2] 99.6% | [3] 98.9% | [4] 104% | [5] 89.2% | [6] 98.3% | [7] 90% | [8] 93.8%

COC(=O)[C@@]12CC=C(C)[C@]3(C[C@H](c4ccoc4)OC3=O)[C@H]1C=C[C@@H](O)[C@@]2(O)C(=O)OC
inactive: [1] 110% | [2] 110% | [3] 102% | [4] 113% | [5] 101% | [6] 97.7% | [7] 101% | [8] 103%

CN1C(=O)/C(=C/c2ccc(C(=O)Nc3ncc(Cc4cc(Cl)ccc4Cl)s3)cc2)SC1=S
inactive: [1] 59.8% | [2] 85.2% | [4] 62.8% | [5] 67.4% | [6] 60.9% | [7] 83.1% | [8] 49.8%
active: [3] 5.7%

CCN(CC)CCOc1ccc2ccc(=O)oc2c1
inactive: [1] 97.5% | [2] 102% | [3] 112% | [4] 101% | [5] 97.6% | [6] 100% | [7] 90.5% | [8] 103%

COc1c2c(cc3c1C(=O)N[C@@H]1[C@@H](O)[C@@H](O)[C@H](O)C[C@@H]31)OCCO2
inactive: [1] 84.9% | [2] 99.5% | [3] 108% | [4] 104% | [5] 93.9% | [6] 102% | [7] 106% | [8] 99.1%

O=C(Nc1cccnc1Nc1ccc(Cl)cc1)c1cn(Cc2cccc(Oc3ccccc3)c2)nn1
active: [3] -30.2%
inactive: [1] 48.1% | [2] 52.2% | [4] 36.5% | [5] 19.6% | [6] 23.4% | [7] 63.9% | [8] 31.8%

COc1ccc2c(c1)CC[C@@H]1[C@@H]2CC[C@]2(C)C3C(=CC(COC(C)=O)C4C(=O)N(c5ccc(Cl)cc5)C(=O)C43)C[C@@H]12 (stereo partly specified)
inactive: [1] 105% | [2] 116% | [3] 111% | [4] 104% | [5] 108% | [6] 85.2% | [7] 92.9% | [8] 102%
